This is an account of results in PubChem BioAssay.

SMILES strings stand for the structures. Active and inactive are the calls of the source.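 Rule for the calls, unless noted: active = inhibition above 20% together with a positive visual image hit; inconclusive = visual image hit but inhibition not above 20%; inactive = no visual image hit.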

Test [1] is described as follows: inhibitors of TNFa-induced NFkB p65 translocation, primary screen, imaging, HUVEC, MLSMR starter and 10KST1 sets (AID 438).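 For inhibition: signal is the nuclear over cytoplasmic p65 intensity ratio per well.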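 Note: compound added about 3h40 before a 20 min TNFalpha stimulation.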 The settings on record: HUVEC TNFa-induced p65 nuclear translocation; cell count: measured here: nuclei count (cytotoxicity indicator), at 2.08 µM; inhibition: at 2 µM, stronger effect = higher value, 0% TNFa-plus-vehicle, 100% no-TNFa wells.
A short description of test [2]: reduction of polyQ htt aggregates in cells – imaging, exon1htt(103Q)mCFP cells, high-content imaging, primary screen (AID 483;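 active = visual image review flags a hit and inhibition of aggregation exceeds 20%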;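 note: compound exposure lasted 3 days before fixation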;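 for nuclei count: percent of the per-plate median nuclei count of sample wells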). To be noted: exon1htt(103Q)mCFP cell line, aggregate imaging, at 2 µM; inhibition of aggregation: stronger effect = higher value; nuclei count: measured here: cell count, toxicity.
A short description of test [3]: endothelial E-selectin expression blockers – imaging, HUVEC, immunofluorescence, MLSMR starter and 10KST1 sets, primary screen (AID 487;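 active = visually confirmed hit in the image check and inhibition above 20%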;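 for inhibition: signal is fraction of cell area covered by stained E-selectin grains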;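 for nuclei count: 100% = median nuclei count of all wells on the same plate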). The settings on record: HUVEC TNFalpha-induced E-selectin immunofluorescence imaging, at 2 µM; inhibition: stronger effect = higher value; nuclei count: measured here: cell number, toxicity.
Test [4] deals with Voltage-gated potassium channel subunit beta-2 (Rattus norvegicus) (UniProt P62483). Nature of the test: inhibitors of rat Kvbeta2 reductase activity – biochemical, NADPH fluorescence, primary screen (AID 622;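 active = fluorescence slope higher than the sample average by over 3 SD, cut at about -0.22 in these data, passing the limit was not always enough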;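 note: slope of raw intensity against log time taken from 70 to 1610 s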). To be noted: recombinant KvBeta, 4-cyanobenzaldehyde reduction, at 10 µM, stronger effect = higher value.
Chain of Voltage-gated potassium channel subunit beta-2 (Rattus norvegicus) (P62483 whole entry, looked up): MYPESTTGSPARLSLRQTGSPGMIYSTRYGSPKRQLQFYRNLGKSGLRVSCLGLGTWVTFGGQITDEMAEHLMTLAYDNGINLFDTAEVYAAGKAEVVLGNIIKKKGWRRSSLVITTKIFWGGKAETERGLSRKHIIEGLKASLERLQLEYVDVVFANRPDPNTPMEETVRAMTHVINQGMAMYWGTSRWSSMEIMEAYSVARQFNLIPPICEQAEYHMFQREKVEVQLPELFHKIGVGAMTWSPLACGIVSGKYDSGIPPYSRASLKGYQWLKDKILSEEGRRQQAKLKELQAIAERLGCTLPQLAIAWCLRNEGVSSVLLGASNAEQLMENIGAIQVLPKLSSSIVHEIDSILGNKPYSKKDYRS
Test [5] has the same target. Nature of the test: enhancers of rat Kvbeta2 NADPH turnover – biochemical, NADPH fluorescence, primary screen (AID 623;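 active = NADPH fluorescence slope more negative than the mean of all samples by about 3 SD, 99.7% confidence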;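 note: fluorescence intensity change per second fitted from 20 to 320 s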). To be noted: Recombinant KvBeta, NADPH fluorescence decrease slope, 10 min; at 10 µM; stronger effect = lower value.
Test [6] deals with Alpha-2C adrenergic receptor (Homo sapiens) (UniProt P18825). Nature of the test: compounds altering alpha2C-coupled GIRK flux – cell-based, HEK293 alpha2C/GIRK1/2, thallium flux, primary screen (AID 624;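 active = fluorescence slope after compound addition differing from the mean of all screened samples at 99.7% confidence, in either direction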;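 note: slope of fluorescence ratio to pre-addition baseline per second over 15 to 24 s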). The settings on record: thallium flux BTC fluorescence, at 10 µM, actives lie on both sides.
Chain of Alpha-2C adrenergic receptor (Homo sapiens) (P18825 whole entry, looked up): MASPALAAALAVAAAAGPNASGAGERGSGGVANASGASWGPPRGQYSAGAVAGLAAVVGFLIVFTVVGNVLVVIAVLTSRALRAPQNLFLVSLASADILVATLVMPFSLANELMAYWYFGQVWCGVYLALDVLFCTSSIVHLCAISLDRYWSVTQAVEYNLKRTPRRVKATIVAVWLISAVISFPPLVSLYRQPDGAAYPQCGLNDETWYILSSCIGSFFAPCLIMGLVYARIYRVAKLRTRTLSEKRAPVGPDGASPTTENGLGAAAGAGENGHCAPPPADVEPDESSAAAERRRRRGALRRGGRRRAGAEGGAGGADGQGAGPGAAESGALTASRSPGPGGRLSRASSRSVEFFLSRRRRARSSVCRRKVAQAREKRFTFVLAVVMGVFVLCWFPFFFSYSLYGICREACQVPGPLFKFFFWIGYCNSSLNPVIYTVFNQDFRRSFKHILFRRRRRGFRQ
A short description of test [7]: blockers of RIG-like receptor reporter activation – cell-based, Sendai virus stimulus, luciferase, 10K MLSCN set, TLR/RLR signaling modifier project, primary screen (AID 602276;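 active = inhibition at or above 50% at 10 µM; inactive = inhibition below 50%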;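 note: firefly luciferase from ISG56 promoter only with Renilla not read in this screen; 0% = Sendai virus plus DMSO and 100% = medium plus DMSO without virus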). The settings on record: HEK293 RL24 IRF3 luciferase reporter, at 10 µM, stronger effect = higher value. A general note: A reporter such as luciferase makes a cellular process visible.
The nature of test [8]: TLR3 IRF3 reporter activation blockers – cell-based, poly I:C stimulus, luciferase, 10K MLSCN set, primary screen (AID 602277;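 active = inhibition of the reporter signal at or above 50%; inactive = inhibition below 50%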). The settings on record: HEK293-TLR3 RL24 IRF3 luciferase reporter, at 10 µM, stronger effect = higher value.

With `COc1ccccc1C(=O)N1CCN(C(=O)c2ccncc2)CC1`, in test [1], the cell count was 252. The inhibition (usually the relative decrease from the control value, in per cent) was 7.8% (inactive) in test [1], 12.3% (inactive) in test [3], 8.46% (inactive) in test [7] and 6.89% (inactive) in test [8]. The inhibition of aggregation in test [2] is -2.8% (inactive). For the same molecule, the nuclei count is 92.4% in test [2] and 76.2% in test [3]. In addition, the fluorescence slope in test [4] was -0.515 (inactive). For the same molecule, in test [5], the NADPH fluorescence slope was -1.9e-05 (inactive). The slope in test [6] was 0.00571 (inactive).
As to `COCCN(Cc1cc2cccc(C)c2[nH]c1=O)C(=O)c1ccccc1`, the cell count in test [1] stood at 298. For the same molecule, the inhibition in test [1] is -22.3% (inactive); in test [3] it was -23.9% (inactive); in test [7], 7.15% (inactive); in test [8], 16.3% (inactive). In addition, the inhibition of aggregation in test [2] is 3.6% (inactive). Moreover, the results for the nuclei count in test [2] and in test [3] were 91.8% and 124%, respectively. Also, the fluorescence slope in test [4] is -0.372 (inactive). In addition, the NADPH fluorescence slope in test [5] was -5.9e-05 (inactive). The slope in test [6] was 0.00564 (inactive).
`O=C(Cn1cc2c(n1)CCCCC2)N1CCc2ccccc2C1`: in test [1], the cell count is 670. Further, the inhibition is 12% (inactive) in test [1], 27.7% (inactive) in test [3], -16% (inactive) in test [7] and -17.6% (inactive) in test [8]. Further, in test [2], the inhibition of aggregation is 15.4% (inactive). The nuclei count amounted to 88.6% in test [2] and 85.1% in test [3]. Further, the fluorescence slope in test [4] is -0.631 (inactive). The NADPH fluorescence slope in test [5] is 1.4e-05 (inactive). Besides, the slope in test [6] is 0.0057 (inactive).
For the molecule `CCOc1ccccc1C(=O)NCc1ccc2c(c1)OCO2`, the cell count in test [1] amounted to 414. Moreover, the inhibition in test [1] was 1.1% (inactive); in test [3], -18.7% (inactive); in test [7], 10.4% (inactive); in test [8], -6.17% (inactive). In addition, in test [2], the inhibition of aggregation is -12.2% (inactive). Besides, the values for the nuclei count in test [2] and in test [3] were 98.8% and 94.7%, respectively. Moreover, the fluorescence slope in test [4] was -0.388 (inactive). Further, the NADPH fluorescence slope in test [5] was -3.6e-05 (inactive). In addition, in test [6], the slope is 0.00485 (inactive).
For the molecule `COc1ccc(C(C(=O)NC2CCCCC2)N2CCC3(CC2)OCCO3)cc1` (centres undefined), in test [1], the cell count was determined as 953. The inhibition in test [1] was 1.8% (inactive); in test [3] it was -18.3% (inactive); in test [7], 31.2% (inactive); in test [8] it was 89.5% (active). Moreover, the inhibition of aggregation in test [2] was -42.7% (inactive). The figures for the nuclei count in test [2] and in test [3] were 132% and 135%, respectively. Moreover, the fluorescence slope in test [4] was -0.525 (inactive). The NADPH fluorescence slope in test [5] is -6.1e-05 (inactive). For the same molecule, the slope in test [6] is 0.00579 (inactive).
For `c1cc(-c2nc3ccccc3o2)nc(-c2nc3ccccc3o2)c1`, the cell count in test [1] was found to be 426. Besides, the inhibition was 17% (inactive) in test [1], 9.6% (inactive) in test [3], 16.6% (inactive) in test [7] and 30.1% (inactive) in test [8]. For the same molecule, the inhibition of aggregation in test [2] is -10.7% (inactive). For the same molecule, the results for the nuclei count in test [2] and in test [3] were 82.8% and 113%, respectively. Moreover, the fluorescence slope in test [4] is -0.39 (inactive). Moreover, in test [5], the NADPH fluorescence slope is -5.8e-05 (inactive). Further, in test [6], the slope was 0.00362 (inactive).
Consider `Cc1nc2ccccc2c2oc(C(=O)N3CCN(C(=O)c4ccco4)CC3)cc12`, for which, in test [1], the cell count turned out to be 784. Besides, the inhibition was 11.3% (inactive) in test [1], 4.8% (inactive) in test [3], 6.87% (inactive) in test [7] and 12.8% (inactive) in test [8]. In test [2], the inhibition of aggregation was 0% (inactive). Further, the nuclei count in test [2] worked out at 65.6%; in test [3] it was 98.3%. Further, the fluorescence slope in test [4] was -0.585 (inactive). The NADPH fluorescence slope in test [5] was -1.4e-05 (inactive). Moreover, the slope in test [6] is 0.00761 (inactive).
In the case of `CCS(=O)(=O)N1CCCC(C(=O)NCCc2ccc(OC)c(OC)c2)C1` (centres undefined), in test [1], the cell count was determined as 709. Besides, the inhibition in test [1] is -12.8% (inactive); in test [3], 45.8% (inactive); in test [7], -5.06% (inactive); in test [8], -6.59% (inactive). Moreover, the inhibition of aggregation in test [2] was -9.5% (inactive). Moreover, the nuclei count was 111% in test [2] and 109% in test [3]. Further, the fluorescence slope in test [4] is -0.43 (inactive). For the same molecule, the NADPH fluorescence slope in test [5] was 4.5e-06 (inactive). Further, the slope in test [6] was 0.00594 (inactive).
With `c1cc(CNc2ccc3c(c2)OCO3)ccn1`, the cell count in test [1] worked out at 240. For the same molecule, the inhibition in test [1] is -3.9% (inactive); in test [3], -91.7% (inactive); in test [7] it was -9.22% (inactive); in test [8] it was 13.6% (inactive). Further, the inhibition of aggregation in test [2] is 17.7% (inactive). The figures for the nuclei count in test [2] and in test [3] were 83.7% and 112%, respectively. The fluorescence slope in test [4] was -0.48 (inactive). For the same molecule, the NADPH fluorescence slope in test [5] was -1.4e-05 (inactive). Also, in test [6], the slope was 0.00585 (inactive).
As for `O=C1C(c2ccncc2)=C(O)c2ccccc21`, the cell count in test [1] stood at 302. In addition, the inhibition in test [1] is -8.6% (inactive); in test [3], 0.7% (inactive); in test [7] it was 4.51% (inactive); in test [8] it was -0.387% (inactive). The inhibition of aggregation in test [2] was 1.9% (inactive). For the same molecule, the nuclei count in test [2] came to 73%; in test [3] it was 91.1%. For the same molecule, the fluorescence slope in test [4] is -0.333 (inactive). Further, the NADPH fluorescence slope in test [5] is -1.1e-05 (inactive). In addition, the slope in test [6] was 0.00364 (inactive).
`O=C(NC1CCCC1)C1CC1c1ccccc1` (centres undefined): the cell count in test [1] stood at 516. Further, the inhibition in test [1] was -4.3% (inactive); in test [3], 26.9% (inactive); in test [7], 8.1% (inactive); in test [8] it was 8.52% (inactive). In addition, the inhibition of aggregation in test [2] was -5.1% (inactive). Further, the results for the nuclei count in test [2] and in test [3] were 99.7% and 78.4%, respectively. The fluorescence slope in test [4] was -0.617 (inactive). In addition, the NADPH fluorescence slope in test [5] is -1.4e-05 (inactive). Also, in test [6], the slope is 0.00431 (inactive).
For the molecule `CCOC(=O)N1CCN(C(=O)COc2ccc(Br)cc2Cl)CC1`, the cell count in test [1] worked out at 317. Also, the inhibition in test [1] is 2% (inactive); in test [3] it was -27.2% (inactive); in test [7], 6.45% (inactive); in test [8], 30.7% (inactive). Moreover, the inhibition of aggregation in test [2] was -6.6% (inactive). For the same molecule, the nuclei count came out at 98.4% in test [2] and 118% in test [3]. For the same molecule, the fluorescence slope in test [4] is -0.445 (inactive). Besides, in test [5], the NADPH fluorescence slope was -5.1e-05 (inactive). Moreover, the slope in test [6] is 0.00378 (inactive).
In the case of `Cc1cc(C)c2c(n1)nn1c(N3CCOCC3)cc(C)nc21`, the cell count in test [1] stood at 503. For the same molecule, the inhibition in test [1] is -6.3% (inactive); in test [3], -56.5% (inactive); in test [7], 2.18% (inactive); in test [8], 3.21% (inactive). Besides, in test [2], the inhibition of aggregation is 5.7% (inactive). The nuclei count in test [2] amounted to 81.9%; in test [3], 123%. For the same molecule, the fluorescence slope in test [4] was -0.0426 (active). For the same molecule, in test [5], the NADPH fluorescence slope was -2.7e-06 (inactive). Besides, the slope in test [6] was 0.00599 (inactive).
On to `CSc1nc(C)cc(OCC(=O)N2CCOCC2)n1`, for which, in test [1], the cell count stood at 262. Moreover, the inhibition in test [1] was -7.5% (inactive); in test [3], -37.5% (inactive); in test [7] it was 7.52% (inactive); in test [8], 23.9% (inactive). Further, the inhibition of aggregation in test [2] was 25.5% (inactive). For the same molecule, the nuclei count in test [2] stood at 104%; in test [3], 95%. In test [4], the fluorescence slope is -0.451 (inactive). In addition, the NADPH fluorescence slope in test [5] is -3.8e-05 (inactive). Also, in test [6], the slope was 0.00307 (inactive).
